Reference: the supplement of paper PMC13380429

System: Vero E6 infected with SARS-CoV-2
Experiment: inhibition of SARS-CoV-2 cytopathic effect; higher = more antiviral protection, active = above 15
Settings: 48 h

Structure (SMILES)	inhibition of SARS-CoV-2 cytopathic effect (1 nM)	inhibition of SARS-CoV-2 cytopathic effect (8.33 nM)	inhibition of SARS-CoV-2 cytopathic effect (100 nM)	inhibition of SARS-CoV-2 cytopathic effect (833.33 nM)	inhibition of SARS-CoV-2 cytopathic effect (10000 nM)
O=C1O[C@H]([C@@H](O)CO)C([O-])=C1O.[Na+] [sodium-ascorbate]	-1.43% (inactive)	0.79% (inactive)	0.39% (inactive)	1.19% (inactive)	2.74% (inactive)
CCC[C@H](NC(=O)/C(C#N)=C/c1cccc(Br)n1)c1ccccc1	1.89% (inactive)	1.78% (inactive)	-0.09% (inactive)	4.12% (inactive)	-5.9% (inactive)
CN1CCC[C@@H]1CCSc1ccc(O)cc1	0.25% (inactive)	0.01% (inactive)	0.07% (inactive)	-1.07% (inactive)	-3.04% (inactive)
N[C@H]1CCN(O)C1=O	-2.5% (inactive)	-0.335% (inactive)	-0.065% (inactive)	-1.54% (inactive)	0.17% (inactive)
NCCC(O)(P(=O)(O)O)P(=O)(O)O [pamidronate]	-0.49% (inactive)	2.17% (inactive)	-0.58% (inactive)	-3.14% (inactive)	-1.25% (inactive)
CN1C(C)(C)CCCC1(C)C [pempidine]	-2.83% (inactive)	-0.7% (inactive)	-4.34% (inactive)	-1.68% (inactive)	-2.1% (inactive)
CCC(NC(C)C)C(O)c1ccc(O)c2[nH]c(=O)ccc12 (stereo not given) [procaterol]	-1.54% (inactive)	0.18% (inactive)	-2.76% (inactive)	-0.33% (inactive)	-1.47% (inactive)
Cc1[nH]c(/C=C2\C(=O)Nc3ccccc32)c(C)c1CCC(=O)O [orantinib]	-0.96% (inactive)	2.48% (inactive)	1.61% (inactive)	-0.48% (inactive)	-0.87% (inactive)
CC[C@@]1([C@H]2O[C@H]([C@H]3O[C@@](O)(CO)[C@H](C)C[C@@H]3C)C[C@H]2C)CC[C@H]([C@@]2(C)CC[C@]3(C[C@H](O)[C@@H](C)[C@@H]([C@H](C)[C@H](OC)[C@@H](C)C(=O)O)O3)O2)O1	-2.66% (inactive)	-0.7% (inactive)	2.93% (inactive)	27.6% (active)	52.5% (active)
OC[C@@H](O)[C@@H](O[C@@H]1O[C@H](CO)[C@H](O)[C@H](O)[C@H]1O)[C@H](O)[C@@H](O)CO	-1.07% (inactive)	0.84% (inactive)	0.06% (inactive)	0.18% (inactive)	-0.36% (inactive)
O=C(CN1C2=NCCN2c2ccccc21)c1ccc(-c2ccccc2)cc1	-0.77% (inactive)	3.75% (inactive)	1.71% (inactive)	-0.84% (inactive)	14.8% (inactive)
CNC(=O)CN1CCC(Oc2cc3c(Nc4cccc(Cl)c4F)ncnc3cc2OC)CC1	-0.01% (inactive)	0.66% (inactive)	-6.91% (inactive)	-7.8% (inactive)	-13.6% (inactive)
C=C1/C(=C\C=C2/CCC[C@]3(C)[C@@H]([C@H](C)OCCC(C)(C)O)CC[C@@H]23)C[C@@H](O)C[C@@H]1O [maxacalcitol]	1.71% (inactive)	0.65% (inactive)	-1.77% (inactive)	0.61% (inactive)	-0.56% (inactive)
O=C(OC(C(F)(F)F)C(F)(F)F)N1CCN(Cc2cccc(Oc3ccccc3)c2)CC1	3.59% (inactive)	4.7% (inactive)	3.33% (inactive)	3.51% (inactive)	2.77% (inactive)
O=C1CC2(CCCC2)CC(=O)N1CCCCNC[C@H]1COc2ccccc2O1 (racemic)	2.83% (inactive)	-1.41% (inactive)	-1.75% (inactive)	-0.98% (inactive)	-5.48% (inactive)
Cc1nc(C)c(-c2ccc(C3CCC(CC(=O)O)CC3)cc2)nc1C(N)=O (stereo not given)	5.02% (inactive)	2.17% (inactive)	0.91% (inactive)	3.12% (inactive)	-3.42% (inactive)
Cc1cc(C)c(CNC(=O)c2cc(-c3ccc(N4CCN(C)CC4)nc3)cc3c2c(C)cn3C(C)C)c(=O)[nH]1	-3.53% (inactive)	-2.54% (inactive)	-3.49% (inactive)	-2.29% (inactive)	-3.02% (inactive)
O=C1c2ccccc2C(Cc2ccncc2)(Cc2ccncc2)c2ccccc21	1.49% (inactive)	-1.95% (inactive)	-1.48% (inactive)	-2.88% (inactive)	-3.65% (inactive)
